Screening results deposited in PubChem BioAssay by Pan Lab, Icahn School of Medicine at Mount Sinai.
This is one part of a sample in which hits are shown more often than they occur.
RBX1-CUL1 inh – blocks human RBX1-Cullin-1 di-ubiquitin formation | P62877+Q13616 | inhibition, % at 10 µM | in vitro K48 di-Ub FRET, acceptor:donor ratio, 45 min | actives 0.6% (n = 140,000); in the data active means inhibition above about 25%
Target sequence (P62877 whole entry, looked up): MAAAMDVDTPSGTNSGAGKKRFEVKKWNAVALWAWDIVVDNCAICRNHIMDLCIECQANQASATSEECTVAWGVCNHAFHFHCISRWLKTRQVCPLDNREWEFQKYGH
Target sequence (Q13616 whole entry, looked up): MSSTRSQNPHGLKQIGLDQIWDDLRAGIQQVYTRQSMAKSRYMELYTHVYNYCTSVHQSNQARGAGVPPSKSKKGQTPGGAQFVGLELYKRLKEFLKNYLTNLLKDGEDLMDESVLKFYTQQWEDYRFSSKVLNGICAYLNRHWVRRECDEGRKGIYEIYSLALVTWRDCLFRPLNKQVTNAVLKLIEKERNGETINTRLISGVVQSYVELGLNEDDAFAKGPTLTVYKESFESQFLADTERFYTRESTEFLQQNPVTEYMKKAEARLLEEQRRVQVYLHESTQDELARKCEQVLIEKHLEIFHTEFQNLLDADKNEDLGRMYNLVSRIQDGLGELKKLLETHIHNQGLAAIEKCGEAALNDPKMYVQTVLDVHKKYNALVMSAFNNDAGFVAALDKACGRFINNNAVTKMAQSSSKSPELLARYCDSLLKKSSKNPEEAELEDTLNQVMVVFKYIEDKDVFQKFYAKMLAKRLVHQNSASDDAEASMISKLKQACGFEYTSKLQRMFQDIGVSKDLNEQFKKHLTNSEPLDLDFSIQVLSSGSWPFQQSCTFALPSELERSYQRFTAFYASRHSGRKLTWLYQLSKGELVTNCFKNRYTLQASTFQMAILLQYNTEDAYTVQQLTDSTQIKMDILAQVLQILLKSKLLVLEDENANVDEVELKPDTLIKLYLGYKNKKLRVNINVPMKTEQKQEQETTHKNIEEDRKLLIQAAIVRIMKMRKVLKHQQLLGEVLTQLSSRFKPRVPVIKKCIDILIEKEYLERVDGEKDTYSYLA
* marks the source's active call; other numbers are inactive results.

SMILES | RBX1-CUL1 inh
CCOC(=O)c1c(-c2ccc(-c3ccccc3)cc2)csc1NC(=O)CN1CCCCC1 | 6
CCOc1ccc(S(=O)(=O)Nc2ccc(S(=O)(=O)Nc3cccc4ccccc34)cc2)cc1 | 3
CCSc1nnc(NC(=O)C(C)C)s1 | 0
CC(NC(=O)c1cc(-c2ccc3c(c2)OCO3)nc2ccccc12)C1CCCO1 (stereo not drawn) | 3
CCOC(=O)c1sc2nc(-c3ccc(Br)cc3)ccc2c1N | 11
O=C1C=CC2(C=C1)OC(=O)c1ccccc1O2 | 29*
CC1(C)NC(=O)c2ccccc2O1 | -2
COC(=O)c1cccc(-c2ccc(/C=C3/C(=O)NN(c4ccc(C)cc4)C3=O)o2)c1 | 15
CCc1ccc(S(=O)(=O)NCC(=O)O)cc1 | 7
COc1ccc(C(=O)Oc2c(Sc3ccc(C)cc3)c(C)nn2C(C)(C)C)cc1OC | -8
Cc1[nH]n(-c2ccccc2)c(=O)c1C(c1ccccc1O)c1c(C)[nH]n(-c2ccccc2)c1=O | -7
CC(C)CCOc1ccc(CC(=O)O)cc1 | 2
CSc1nsc(SCSc2nnc(-c3ccccc3)o2)n1 | -4
COC(=O)c1cc2c(-c3ccccc3)cc3ccccn3c-2c1C(=O)OC | 5
Cc1ccc(NC(=O)/C=C/c2ccc(C)o2)c(Br)c1 | 63*
COc1cc(/C=C2/C(=O)NN(c3ccc(C)c(Cl)c3)C2=O)cc(Cl)c1O | 19
CCOc1cc(/C=C2/C(=O)NN(c3ccc(F)cc3)C2=O)ccc1OC(C)C | 5
COc1cc(-c2cc(C(F)(F)F)n3ncc(C(=O)N4CCN(C(c5ccccc5)c5ccccc5)CC4)c3n2)cc(OC)c1OC | -5
CCCCN1C(=O)C(=Cc2ccco2)C(=O)N(CCCC)C1=S | 99*
O=C1N(Cc2ccccc2F)CCCC1(O)CN1CCCCCC1 (stereo not drawn) | -9
CC(C)CNC(=O)Cc1cccs1 | 3
CCOC(=O)C(C)Sc1nc(-c2ccccc2)nc2ccc(Cl)cc12 (stereo not drawn) | 3
O=C(NCc1ccco1)N1CCN(c2ccc(Cl)cc2)CC1 | 0
O=C(CSc1nc2sc3c(c2c(=O)n1-c1ccc(OC(F)F)cc1)CCCC3)c1ccc2c(c1)OCCO2 | -7
C(=N\N(c1ccccc1)c1ccccc1)/c1ccco1 | 1
SMILES | RBX1-CUL1 inh
COc1cccc(C2SCCCS2)c1O | 8
Cc1nn2c(-c3ccncc3)nnc2s1 | -9
COC(=O)[C@@H]1C[C@H](C(=O)NCC(C)C)[C@H](c2cccc(Cl)c2)N1C | -7
CC(C)(C)CC(=O)N1CCC(N2CCCC(C(=O)NC3CC3)C2)CC1 (stereo not drawn) | -2
COc1cccc(C2c3c(n[nH]c3C)OC(=N)C2C#N)c1 (stereo not drawn) | 5
CC(=O)N1CCc2cc(S(=O)(=O)NC(CC(C)C)C(=O)NCc3ccccc3)ccc21 (stereo not drawn) | 3
C=CCOc1c(Br)cc(CNc2ccc(C(=O)O)cc2)cc1OCC | 9
Cc1ccc(C2=NN3C(=N)/C(=C/c4cccc(OCc5ccc(F)cc5)c4)C(=O)N=C3S2)cc1 | -7
COc1cc(CN(C(=O)c2ccccc2F)[C@H]2CCCCNC2=O)ccc1OCCc1scnc1C | -3
O=C(N1CCOCC1)C12CC3CC(C1)CC(n1cnc(Br)n1)(C3)C2 | -5
C=CCn1c(CNc2ccccc2)nnc1SC(C)C(=O)N/N=C/c1ccc(N(CC)CC)cc1 (stereo not drawn) | -2
O=C(NCc1ccco1)c1nn2c(C(F)(F)F)cc(-c3cc(Br)cs3)nc2c1Br | -12
CCn1c(-c2cccc(OC)c2)nc2cc(NC(C)=O)cc(C(=O)NC(C)Cc3ccccn3)c21 (stereo not drawn) | -12
CC(=O)Nc1ccc(N2N=C(C)/C(=C/c3ccccc3)C2=O)cc1 | 41*
CCOc1cc(/C=C2\C(=O)NC(=S)N(c3ccc(Br)cc3)C2=O)cc(Br)c1O | 7
CC(=O)N1c2ccccc2C(=O)C1C (stereo not drawn) | -3
O=C1NC(=S)S/C1=C/c1c(Cl)cc(Cl)c(O)c1Cl | 28*
O=C(/C=C/c1ccco1)Nc1scc(-c2cccs2)c1C(=O)O | 28*
O=[N+]([O-])c1ccc(N/N=C/c2cccn2-c2ccccc2)nc1 | 1
O=C(COc1ccccc1)NC1CCCCCC1 | -1
CC(C)(CC(=O)Nc1scc(-c2cccs2)c1C(=O)O)CC(=O)Nc1scc(-c2cccs2)c1C(=O)O | -3
c1ccc(-c2ccnc3ncnn23)cc1 | -2
CN(C)CC1=Nc2ccccc2C1=O | 3
COc1cc2c(c(O)c1OC)C(=O)C(=O)CC=C2 | 33*
COc1cc(C2C3=C(CC(C)(C)CC3=O)N(c3ncn[nH]3)C(=N)C2C#N)ccc1OCc1ccccc1 (stereo not drawn) | 32*
SMILES | RBX1-CUL1 inh
COc1ccc(-c2nn[nH]n2)cc1N | 5
Cn1c(SCCc2ccccc2)nc2c(c1=O)C1(CCCC1)Cc1ccccc1-2 | -5
CC1N(C)c2cccc3cccc(c23)N1C | -22
COc1ccc(S(=O)(=O)Nc2cc(SCc3ccccc3)c(O)c3ccccc23)cc1 | 2
O=C(O)c1cccc2c1-c1ccccc1C2=O | -4
N=C1/C(=C\c2ccc(OC(=O)c3ccc(F)cc3)c(Cl)c2)C(=O)N=C2SC(c3ccco3)=NN12 | 13
O=C1/C(=C\c2cccs2)C(c2ccccc2)=NN1c1ccc(Cl)c(Cl)c1 | -5
CCC1c2c(ccc3ccccc23)OC(=O)C1C(=O)Nc1ccc(C)cc1 (stereo not drawn) | -6
CCOc1cc(/C=C2\C(=O)N(c3ccc(C(=O)O)cc3)N=C2C(F)(F)F)cc(Br)c1O | 62*
CN=C1CC=CC=C(C(=O)/C=C/c2ccc(C)cc2C)C1=O | 103*
O=C1NN(c2ccc(I)cc2)C(=O)/C1=C/c1ccc(Cl)cc1 | 59*
O=C1Oc2ccccc2C(=O)C1C(c1cccc(O)c1)C1C(=O)Oc2ccccc2C1=O (stereo not drawn) | 13
Cc1ccc(C2CC(c3ccc(F)cc3)=Nc3nc(CCCO)nn32)cc1 (stereo not drawn) | -1
CCn1c(=O)c2c(nc3n(-c4ccc(Cl)cc4)c(C)cn23)n(C)c1=O | -2
CC(C)OC(=O)c1ccc(Cn2nnc3sc4c(c3c2=O)CCCC4)cc1 | 44*
CCOC(=O)c1ccc(-c2ccc(/C=C(\C#N)C(=O)Nc3ccc(Oc4ccccc4)cc3)o2)cc1 | -1
O=C(O)Cn1cc(/C=C2\SC(=Nc3ccccc3)N(c3ccccc3)C2=O)c2ccccc21 | 97*
CCN(CC)c1ccc(/C=C2\SC(=S)N(N)C2=O)cc1 | 55*
O=C(c1ccccn1)N(C1CC1)C(Cc1ccccc1)C1CCN(Cc2ccc(O)c(Cl)c2)CC1 (stereo not drawn) | 7
C#CCSc1nc2c(c(=O)n1Cc1ccccc1)C1(CCCCC1)Cc1ccccc1-2 | -7
N#CC1C(=N)SC(=N)C(C#N)C1c1c(Cl)cccc1Cl (stereo not drawn) | 1
Cc1ccc(-c2c(C)sc(NC(=O)c3ccncc3)c2C(N)=O)cc1 | 2
Cc1sc2nc(-c3ccccc3)[nH]c(=O)c2c1C | 7
O=C(O)CCC(C(=O)O)N1C(=O)/C(=C/c2cccc(Br)c2)SC1=S (stereo not drawn) | -3
CN(C)c1ccc(/C=N/Nc2nc(-c3ccccc3)cc(=O)[nH]2)cc1 | 2
O=C(O)c1ccc(-c2ccc(/C=C3\SC(=O)N(Cc4ccccc4)C3=O)o2)cc1Cl | 93*
